From article PMC4336329 (PLoS ONE, 2015)
About 14,000 (4.5%) of roughly 310,000 compounds showed an effect of 50% or more. The effect is printed as a negative number. The sample holds strong results, similar compounds and a random draw of the others, so the mix is not that of the screen.

These compounds were tested against human ether-à-go-go-related gene (hERG) potassium channel (human, UniProt Q12809) (assay: primary screen, population patch clamp on CHO cells stably expressing hERG; higher = less effect of the substance).
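Further: peak tail current of the secondary pulse compared with the same well before compound.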

human ether-à-go-go-related gene (hERG) potassium channel, sequence (Q12809 whole entry, looked up): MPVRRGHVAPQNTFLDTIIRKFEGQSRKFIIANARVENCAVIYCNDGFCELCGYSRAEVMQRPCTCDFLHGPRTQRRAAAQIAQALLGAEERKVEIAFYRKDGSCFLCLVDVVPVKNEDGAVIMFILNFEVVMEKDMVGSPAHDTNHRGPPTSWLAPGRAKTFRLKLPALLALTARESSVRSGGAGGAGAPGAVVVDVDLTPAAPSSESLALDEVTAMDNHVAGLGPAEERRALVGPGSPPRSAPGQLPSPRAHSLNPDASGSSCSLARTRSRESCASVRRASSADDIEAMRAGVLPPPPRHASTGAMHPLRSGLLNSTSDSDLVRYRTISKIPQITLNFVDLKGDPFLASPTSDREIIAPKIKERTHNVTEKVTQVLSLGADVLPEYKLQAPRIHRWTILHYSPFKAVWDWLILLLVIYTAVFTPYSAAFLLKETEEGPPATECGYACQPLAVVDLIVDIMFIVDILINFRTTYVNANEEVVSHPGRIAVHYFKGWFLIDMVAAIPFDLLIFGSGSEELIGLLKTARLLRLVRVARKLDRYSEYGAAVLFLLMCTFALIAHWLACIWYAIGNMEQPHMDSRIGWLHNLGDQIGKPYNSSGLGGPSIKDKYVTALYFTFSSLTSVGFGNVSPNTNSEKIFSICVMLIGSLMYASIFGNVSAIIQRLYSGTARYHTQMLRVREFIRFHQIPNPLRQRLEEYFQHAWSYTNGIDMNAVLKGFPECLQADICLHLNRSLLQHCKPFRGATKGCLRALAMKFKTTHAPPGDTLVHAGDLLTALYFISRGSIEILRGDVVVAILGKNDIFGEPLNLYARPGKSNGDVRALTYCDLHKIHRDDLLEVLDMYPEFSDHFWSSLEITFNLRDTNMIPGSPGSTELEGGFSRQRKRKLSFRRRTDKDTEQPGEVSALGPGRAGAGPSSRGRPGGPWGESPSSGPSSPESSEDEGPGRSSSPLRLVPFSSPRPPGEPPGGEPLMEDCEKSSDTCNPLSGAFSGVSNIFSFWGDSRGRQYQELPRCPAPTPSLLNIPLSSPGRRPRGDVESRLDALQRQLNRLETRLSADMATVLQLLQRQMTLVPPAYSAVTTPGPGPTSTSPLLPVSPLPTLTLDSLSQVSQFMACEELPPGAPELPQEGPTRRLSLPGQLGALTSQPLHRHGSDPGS

In order of falling “hERG current change (%, negative = inhibition) at 10uM” value:
1. CSc1ncccc1C(=O)OCC(=O)c1ccccc1  35%
2. CCOc1ccc(-c2c(C(=O)N/N=C/c3sccc3C)nnn2-c2nonc2N)cc1  19.7%
3. COc1cccc(N2C(=O)Nc3ccc(Br)cc3C2(O)C(=O)NCCCN(C)C)c1 (stereo not drawn)  19.3%
4. Cc1ccc(C(=O)Oc2cccc(NC(=O)c3ccccc3)c2)cc1C  19.2%
5. Cc1cc(C)nc(Oc2ccc(Br)cc2Br)n1  19.1%
6. CCN(CC(=O)Nc1ccc2c(c1)OCCO2)C(=O)CC(NC(C)=O)c1ccccc1 (stereo not drawn)  18.7%
7. Cc1ccccc1C1NC(=S)NC2=C1C(=O)CC(C)(C)C2 (stereo not drawn)  18.5%
8. NC(=O)c1c(NC(=O)c2ccccc2Cl)sc2c1CCC2  15.1%
9. CCOc1ccccc1N1CC(C(=O)N2CCOCC2)CC1=O (stereo not drawn)  13.9%
10. Cc1ccc(NC(=O)CSc2nnc(C3COc4ccccc4O3)o2)c(Cl)c1 (stereo not drawn)  12.5%
11. Cc1ccc(NC(=S)N(Cc2ccccc2)C(C)C)cc1  12%
12. CCOC(=O)Cc1csc(NC(=S)NC(=O)c2ccc(F)cc2)n1  11.9%
13. CCN1CCN(Cc2ccc(NC(=O)c3cc(NC(=O)c4cc(-c5ccc(OC)cc5)n[nH]4)cc(OC)c3)cc2C(F)(F)F)CC1  11.9%
14. CCOc1ccccc1NS(=O)(=O)c1csc(C(N)=O)c1  11.7%
15. CCn1cc(C(=O)OCC(=O)N2C(C)CCCC2C)c(=O)c2ccc(C)nc21 (stereo not drawn)  11%
16. CCC(=O)Nc1sc2c(c1C(N)=O)CCN(C(C)=O)C2  10.7%
17. CCOc1ccccc1CN1CCN(S(=O)(=O)CC)CC1.O=C(O)C(=O)O  10.7%
18. c1cn(CCCNc2ncnc3nc[nH]c23)cn1  8.93%
19. Cc1ccccc1N(CC(=O)NC1CCCCC1)C(=O)c1csnn1  8.46%
20. Cc1ccccc1C(=O)Nc1ccccc1C(=O)NC1CC1  6.72%
21. C=CCOc1ccccc1CN1CCCN(C)CC1  6.51%
22. CN(C)C(=S)Nc1cccc(C(F)(F)F)c1  5.67%
23. Cc1cc(C)cc(NC(=O)[C@@H](NC(=O)c2ccco2)C(C)C)c1  5.62%
24. COc1ccc(OCCOCC(O)CN2CCOCC2)cc1.Cl (stereo not drawn)  4.55%
25. CC1=C/C(=C(/c2ccc(O)c(C)c2)c2ccccc2S(=O)(=O)[O-])C=CC1=O.[Na+]  3.9%
26. Brc1ccc(-c2noc(-c3ccccn3)n2)o1  2.68%
27. COc1ccc(-c2oc3ncnc(NCCCN4CCOCC4)c3c2-c2ccc(OC)cc2)cc1  2.49%
28. COc1ccc(NC(=S)N(CCO)Cc2ccccc2)cc1  2.34%
29. Cc1cc(C(=O)NNC(=O)/C=C/c2ccc(F)cc2)c(C)o1  1.41%
30. COc1ccc(-n2ncc3c(N4CCc5ccccc54)ncnc32)cc1  0.927%
31. COc1ccc(NC(=O)CN(C)CC(=O)Nc2sc3c(c2C#N)CCC3)cc1  0.0459%
32. CC(CCc1ccccc1)NC(=O)CNC(=O)COc1ccccc1 (stereo not drawn)  -0.873%
33. COc1ccc(CC(=O)Nc2sc3c(c2C(N)=O)CCCC3)cc1  -1.39%
34. O=C(NC(=S)Nc1ccc2cn[nH]c2c1)c1ccccc1  -2.32%
35. FC(F)Oc1ccc(NC(=S)NCc2cccnc2)cc1  -2.69%
36. CC1CC(C)CN(C(=O)Cn2c(=O)oc3cc(S(=O)(=O)N4CCCC4)ccc32)C1 (stereo not drawn)  -3.39%
37. CC(C)N(Cc1ccccc1)C(=S)Nc1ccc(F)cc1  -3.42%
38. COc1cc(CN2CCC(C(=O)N3CCN(c4ccccc4F)CC3)CC2)cc(OC)c1O.O=C(O)C(=O)O  -3.74%
39. COc1ccccc1N1CCN(CC(O)COc2ccc(S(=O)(=O)N3CCOCC3)cc2)CC1.Cl (stereo not drawn)  -4.3%
40. Cc1cc(C)cc(NC(=O)C2CCCN(S(=O)(=O)c3c(C)noc3C)C2)c1 (stereo not drawn)  -4.34%
41. COc1ccccc1NC(=O)CSc1nnc(Cn2nnc(-c3ccccc3)n2)n1-c1ccccc1  -5.02%
42. CN(CC(=O)Nc1ccc(C(N)=O)cc1)CC(=O)Nc1ccccc1Cl  -5.04%
43. Cc1cccc(OCCCC(=O)Nc2ccc(N(C)C)cc2)c1  -5.54%
44. C=CCOC(=O)c1cn(CC)c2nc(C)ccc2c1=O  -5.77%
45. COc1ccc(S(=O)(=O)N(C)c2ccc(C(=O)N3CCOCC3)cc2)cc1  -6.62%
46. CN(C)S(=O)(=O)c1cccc(NC(=S)N(CCC#N)Cc2cccnc2)c1  -7.37%
47. Cc1cccc(OCC(=O)N/N=C\c2cc3c(cc2[N+](=O)[O-])OCO3)c1C  -7.82%
48. COc1ccccc1CN1CCN(C(=O)COc2ccccc2)CC1  -8.47%
49. CCC(C)c1ccccc1N1CC(C(=O)Nc2ccc(S(=O)(=O)N3CCOCC3)cc2)CC1=O (stereo not drawn)  -9.78%
50. Cc1nnc(-c2ccccc2)nc1N1CCOCC1  -10.2%
51. COc1cccc(CN2CCC(C(=O)N3CCN(c4ccccc4F)CC3)CC2)c1OC.O=C(O)C(=O)O  -10.2%
52. COc1cccc(CN2CCC(C(=O)N3CCC(C)CC3)CC2)c1.O=C(O)C(=O)O  -11%
53. Cc1ccc(NC(=O)CSc2ccc(-c3cccnc3)nn2)cc1  -12.3%
54. Clc1ccc2oc(-c3cccnc3)nc2c1  -14.9%
55. CC(C)Nc1nc(NC(C)(C)C)nc(Oc2ccc(=O)n(C)n2)n1  -15.3%
56. CCC(=O)Nc1sc2c(c1C(N)=O)CCC2  -15.7%
57. CCOc1ccccc1N1CC(C(=O)N2CCc3ccccc3C2)CC1=O (stereo not drawn)  -19.4%
58. FC(F)(F)c1cccc(-c2nnc(-c3ccccc3)c(N3CCOCC3)n2)c1  -19.7%
59. COc1cc(CN2CCC(C(=O)N3CCN(c4ccccc4F)CC3)CC2)ccc1O.O=C(O)C(=O)O  -19.9%
60. c1ccc(-c2oc3ncnc(NCCN4CCOCC4)c3c2-c2ccccc2)cc1  -21.3%
61. Cc1ccc(OCCCC(=O)Nc2cc(Cl)ccc2-n2cncn2)cc1  -22.4%
62. COC(=O)C1(C)NC(c2ccco2)C2C(=O)N(c3ccc(C)cc3)C(=O)C21 (stereo not drawn)  -22.5%
63. COc1cc(CN2CCC(C(=O)N3CCN(c4ccccc4F)CC3)CC2)cc(OC)c1OC.O=C(O)C(=O)O  -22.6%
64. Cc1csc(NC(=O)CCCNC(=O)c2ccc(Cl)cc2)n1  -23.6%
65. CN(C)CCCN(Cc1ccccc1)C(=S)Nc1ccc(F)c(Cl)c1  -24.3%
66. Cc1c(C(=O)NC2=NCCS2)oc2ccccc12  -25.4%
67. Clc1ccc(-n2ncc3c(NCCCn4ccnc4)ncnc32)cc1  -26.1%
68. CCOC(=O)N1CCN(C(=O)CSCC(=O)Nc2nc(-c3cccs3)cs2)CC1  -31.4%
69. Cc1cccc(C)c1NC(=O)CN(C)CC(=O)Nc1sc2c(c1C(N)=O)CCC2  -33.9%
70. OCC1(CCOc2ccccc2)CCN(Cc2ccccc2C(F)(F)F)CC1  -34.2%
71. CCCN(Cc1ccccc1)C(=S)Nc1ccc(OCC)cc1  -35.8%
72. COc1ccc(CN2CCC(C(=O)N3CCN(c4ccccc4F)CC3)CC2)cc1OC  -37%
73. CCn1cc(C(=O)OCC(=O)OC2CC(C)CCC2C(C)C)c(=O)c2ccc(C)nc21 (stereo not drawn)  -51.8%
74. CN(C)CCCN(Cc1ccccc1)C(=S)Nc1cccc(C(F)(F)F)c1  -52.6%
75. COc1cccc(CN2CCC(C(=O)N3CCN(c4ccccc4F)CC3)CC2)c1  -53%
76. Cc1ccc(NC(=O)CN(C)CC(=O)Nc2sc3c(c2C(N)=O)CCC3)cc1  -55.5%
77. CC(C)N(Cc1ccccc1)C(=S)Nc1ccc(OC(F)F)cc1  -56.7%
78. COc1ccccc1N1CCN(CC(O)COCCOc2ccc(Br)cc2)CC1.Cl (stereo not drawn)  -58.8%
79. CCOc1ccc(CN2CCC(C(=O)N3CCN(c4ccccc4F)CC3)CC2)cc1OC.O=C(O)C(=O)O  -64.8%
80. COc1ccc(OC)c(CN2CCC(C(=O)N3CCN(c4ccccc4F)CC3)CC2)c1.O=C(O)C(=O)O  -65.3%
81. CN(CC(=O)Nc1ccccc1Cl)CC(=O)Nc1sc2c(c1C(N)=O)CCC2  -66.2%
82. CCOc1ccccc1N1CC(C(=O)N2CCN(Cc3ccc(C#N)cc3)CC2)CC1=O (stereo not drawn)  -67.3%
83. COc1ccc(N2CCN(CC(O)COCCOc3ccc(Br)cc3)CC2)cc1.Cl (stereo not drawn)  -69.1%
84. c1ccc(-c2oc3ncnc(NCCCn4ccnc4)c3c2-c2ccccc2)cc1  -69.9%
85. CN(C)CCCN(Cc1ccccc1)C(=S)Nc1ccc(OC(F)F)cc1  -70.3%
86. OCC1(CCOc2ccccc2)CCN(Cc2ccccc2OC(F)F)CC1  -72.5%
87. Cc1nnc(-c2cccc(C(F)(F)F)c2)nc1N1CCOCC1  -74.1%
88. N#CCCN(Cc1cccnc1)C(=S)Nc1ccc(OC(F)F)cc1  -78.2%
89. COc1ccc(NC(=O)CN(C)CC(=O)Nc2sc3c(c2C(N)=O)CCC3)cc1  -79%
90. OCC1(CCOc2ccccc2)CCN(Cc2ccc(OC(F)F)cc2)CC1  -79%
91. CCOc1ccccc1CN1CCC(CO)(CCOc2ccccc2)CC1  -80.2%
92. C=CCOc1ccccc1CN1CCC(CO)(CCOc2ccccc2)CC1  -81.9%
93. c1ccc(-c2oc3ncnc(NCCCN4CCOCC4)c3c2-c2ccccc2)cc1  -87.1%
